The record followed here is PubChem BioAssay (NCI).

Assay in all cases: NCI-60 one-dose screen, 48 h (100 = growth as untreated, 0 = no growth, -100 = all killed)
One test deals with SK-MEL-2 melanoma. As to conditions: 10 µM unless noted.
The next test has as its system EKVX NSCLC. As to conditions: 10 µM unless noted.
The next test relates to SN12C renal. As to conditions: 10 µM unless noted.
The next test relates to UO-31 renal. As to conditions: 10 µM unless noted.
The test system of another test is TK-10 renal. As to conditions: 10 µM unless noted.
A further test concerns A498 renal. As to conditions: 10 µM unless noted.
Another test deals with CCRF-CEM leukemia. As to conditions: 10 µM unless noted.
The next test concerns MOLT-4 leukemia. As to conditions: 10 µM unless noted.
Another test has as its system SR leukemia. As to conditions: 10 µM unless noted.
Another test deals with RPMI-8226 leukemia. As to conditions: 10 µM unless noted.
A further test has as its system OVCAR-8 ovarian. As to conditions: 10 µM unless noted.
A further test deals with OVCAR-5 ovarian. As to conditions: 10 µM unless noted.
In a further test the test system is OVCAR-4 ovarian. As to conditions: 10 µM unless noted.
Another test has as its system SK-OV-3 ovarian. As to conditions: 10 µM unless noted.
The subject of a further test is IGROV1 ovarian. As to conditions: 10 µM unless noted.
Another test has as its system OVCAR-3 ovarian. As to conditions: 10 µM unless noted.
The next test concerns HS 578T breast. As to conditions: 10 µM unless noted.
The test system of another test is NCI/ADR-RES ovarian. As to conditions: 10 µM unless noted.
Another test has as its system CAKI-1 renal. As to conditions: 10 µM.

The panel holds about 83,000 compounds, 20% with a hit somewhere; the sample as a whole holds those more often.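 48-hour exposure, single concentration, 96-well plates; percent growth endpoint where 0 means no net growth. Active: below 10.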 Unmarked numbers belong to inactive results. The source made the active and inactive calls.

In the case of `COc1ccc(NC(=O)COCCOCCNC[C@@H]2C(=O)O[C@H]3[C@H]2CC/C(COC(=O)OC/C2=C/CC[C@@]4(C)O[C@H]4[C@H]4OC(=O)[C@@H](CN(C)C)[C@@H]4CC2)=C\CC[C@@]2(C)O[C@@H]32)c(O)c1C(N)=O`, the growth in the test on SK-MEL-2 melanoma is 68.3%; with EKVX NSCLC it was 81.5%; in the test with SN12C renal, 40%; with UO-31 renal, 2.07% (active); in the test on TK-10 renal it was -0.421% (active); with A498 renal, 96.2%. Further, the growth with CCRF-CEM leukemia is -9.68% (active); in the test with MOLT-4 leukemia it was -5.18% (active); with SR leukemia it was 0.464% (active); in the test with RPMI-8226 leukemia, 38.4%; with OVCAR-8 ovarian, 32.4%; in the test on OVCAR-5 ovarian, 91%. For the same compound, the growth with OVCAR-4 ovarian was 31.3%; in the test on SK-OV-3 ovarian, 79.4%; in the test with IGROV1 ovarian it was 26.6%; with OVCAR-3 ovarian it was 0.0325% (active); in the test on HS 578T breast it was 79.2%; in the test on NCI/ADR-RES ovarian, 101%.

As to `CC1CCc2cc(F)cc3c(=O)c(C(=O)O)cn1c23` (centres undefined), the growth with SK-MEL-2 melanoma is 125%; in the test with EKVX NSCLC it was 91.4%; with SN12C renal it was 98.2%; with UO-31 renal it was 78.5%; in the test with TK-10 renal, 103%; with CAKI-1 renal, 81%. Also, the growth with A498 renal is 88.1%; in the test on CCRF-CEM leukemia, 109%; in the test with MOLT-4 leukemia, 97.3%; in the test on SR leukemia, 95.4%; in the test on RPMI-8226 leukemia it was 105%; in the test on OVCAR-8 ovarian, 97.5%. Moreover, the growth was 111% with OVCAR-4 ovarian; 108% with SK-OV-3 ovarian; 109% in the test on IGROV1 ovarian; 114% in the test on OVCAR-3 ovarian; 103% in the test on HS 578T breast; 94.8% in the test on NCI/ADR-RES ovarian.

Turning to `COc1cc(/C=C2/Oc3cc4occc4c(OC)c3C2=O)ccc1OCC(=O)Nc1ccncc1`, the growth in the test with SK-MEL-2 melanoma is 102%; with EKVX NSCLC, 97.4%; in the test with SN12C renal, 104%; in the test on UO-31 renal, 70.3%; in the test with TK-10 renal it was 127%; with A498 renal it was 111%. Also, the growth was 103% in the test on CCRF-CEM leukemia; 110% in the test with MOLT-4 leukemia; 102% in the test with SR leukemia; 91.4% with RPMI-8226 leukemia; 104% in the test on OVCAR-8 ovarian; 113% in the test with OVCAR-5 ovarian. The growth was 111% in the test with OVCAR-4 ovarian; 93.1% with SK-OV-3 ovarian; 96.3% with IGROV1 ovarian; 99.8% with OVCAR-3 ovarian; 95.1% in the test with HS 578T breast; 107% in the test with NCI/ADR-RES ovarian.

Turning to `O=C1CCC(c2c(O)cc(O)c3c(=O)c(O)c(-c4ccc(O)c(O)c4)oc23)N1` (centres undefined), the growth was 98.2% in the test on SK-MEL-2 melanoma; 106% with EKVX NSCLC; 105% in the test with SN12C renal; 82.6% in the test with UO-31 renal; 92.7% with TK-10 renal; 92.1% in the test on A498 renal. Further, the growth was 103% in the test on CCRF-CEM leukemia; 92.2% in the test on MOLT-4 leukemia; 96.2% in the test with SR leukemia; 99.5% with RPMI-8226 leukemia; 105% in the test on OVCAR-8 ovarian; 104% with OVCAR-5 ovarian. The growth in the test with OVCAR-4 ovarian is 108%; in the test with SK-OV-3 ovarian, 85.1%; in the test with IGROV1 ovarian it was 107%; with OVCAR-3 ovarian it was 101%; in the test with HS 578T breast, 100%; in the test on NCI/ADR-RES ovarian, 96.8%.

On to `O=S(c1ccccc1)c1ccc2nnnn2n1` (centres undefined), for which the growth with SK-MEL-2 melanoma is 98.9%; with EKVX NSCLC, 101%; in the test with SN12C renal, 101%; in the test on UO-31 renal, 73.1%; in the test with TK-10 renal, 99%; in the test with A498 renal, 86.6%. In addition, the growth in the test with CCRF-CEM leukemia is 44.9%; with MOLT-4 leukemia it was 83.8%; in the test on SR leukemia, 85.2%; in the test with RPMI-8226 leukemia it was 95.7%; in the test on OVCAR-8 ovarian, 108%; in the test with OVCAR-5 ovarian, 110%. For the same compound, the growth in the test with OVCAR-4 ovarian was 111%; in the test on SK-OV-3 ovarian, 114%; with IGROV1 ovarian it was 75.8%; with OVCAR-3 ovarian it was 83.8%; with HS 578T breast it was 97.7%; in the test with NCI/ADR-RES ovarian it was 106%.

With `Cl[C@@H]1CCO[C@H](c2cc3ccccc3c3ccccc23)C1`, the growth was 101% in the test with SK-MEL-2 melanoma; 90.8% in the test on EKVX NSCLC; 95.4% in the test with SN12C renal; 89.2% with UO-31 renal; 92.8% with TK-10 renal; 77.2% with A498 renal. Further, the growth is 85.9% with CCRF-CEM leukemia; 98% in the test on MOLT-4 leukemia; 93.8% in the test on SR leukemia; 83.3% with RPMI-8226 leukemia; 98.9% in the test with OVCAR-8 ovarian; 91.5% in the test on OVCAR-5 ovarian. The growth in the test with OVCAR-4 ovarian was 94.8%; in the test on SK-OV-3 ovarian it was 97.2%; in the test with IGROV1 ovarian, 97.9%; with OVCAR-3 ovarian, 108%; in the test on HS 578T breast, 103%; with NCI/ADR-RES ovarian, 103%.

For `CC(Cc1cccc(C(F)(F)F)c1)NCCOC(=O)c1ccccc1` (centres undefined), the growth is 113% in the test on SK-MEL-2 melanoma; 84.6% with EKVX NSCLC; 99.8% in the test on SN12C renal; 85.4% in the test on UO-31 renal; 129% with TK-10 renal; 87.4% with CAKI-1 renal. The growth with A498 renal is 107%; with CCRF-CEM leukemia, 105%; in the test on MOLT-4 leukemia, 96.1%; in the test with SR leukemia it was 92.4%; in the test with RPMI-8226 leukemia, 116%; in the test with OVCAR-8 ovarian, 110%. Further, the growth with OVCAR-4 ovarian is 110%; in the test on SK-OV-3 ovarian, 106%; in the test with IGROV1 ovarian, 105%; in the test on OVCAR-3 ovarian, 115%; in the test on HS 578T breast, 101%; in the test with NCI/ADR-RES ovarian, 92.9%.

Consider `COc1cc(NC(=O)C#Cc2ccccc2)c(OC)cc1Cl`, for which the growth was 60.4% in the test on SK-MEL-2 melanoma; 62.7% in the test on EKVX NSCLC; 26.4% with SN12C renal; 40.4% with UO-31 renal; 111% with TK-10 renal; 100% in the test on A498 renal. Also, the growth in the test with CCRF-CEM leukemia is 11.1%; in the test with MOLT-4 leukemia, 22.4%; in the test on SR leukemia, 12.4%; in the test on RPMI-8226 leukemia it was 10.8%; with OVCAR-8 ovarian, 38.6%; in the test with OVCAR-5 ovarian, 79.4%. Besides, the growth in the test with OVCAR-4 ovarian was 93.8%; with SK-OV-3 ovarian it was 97.8%; in the test on IGROV1 ovarian, 4.48% (active); with OVCAR-3 ovarian it was 82.8%; with HS 578T breast, 79.8%; in the test on NCI/ADR-RES ovarian, 56.5%.
